# Entries with a potency or affinity are not part of this list. The source made the active and inactive calls.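 Rule for the calls: active = viability loss with half-effect dose no higher than twice the top dose, at all three exposure times; inconclusive = exposure times disagree or give unclear fits; inactive = inactive at every exposure time.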
# Test: cytotoxicity in SNB-19 cells – cell-based, CellTiter-Glo ATP luminescence, 8-48 h, dry powder, mechanism study for HRAS target identification, late-stage follow-up (AID 720611)
row,Compound,outcome
1,CCC(=O)N(c1ccc(OC)c(Cl)c1)C(C(=O)NCCc1ccccc1)c1cccs1 (configuration not stated),inactive
2,Cc1onc(C(=O)N2CCN(C(c3ccncc3)c3ccncc3)CC2)c1[N+](=O)[O-],inactive

# — PubChem BioAssay AID720611 (Broad Institute, 2013)
